The values below come from PubChem BioAssay.

The nature of assay [1]: small molecules captured by biotinylated probe aFSTL3 – biochemical, small-molecule microarray, fluorescence 635/667, stem cell growth factor project, primary screen (AID 1064).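 Further: measures binding of the biotinylated anti-FSTL3 antibody to printed compounds.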 To be noted: higher = more signal.
Assay [2] can be described thus: binders from COS7 lysate, DM2A8 probe, primary screen, torsin A project, cell lysate, small-molecule microarray, fluorescence 635/667 (AID 1065). To be noted: higher = more signal, COS7 lysate expressing mutant human TOR1A.
A short description of assay [3]: small molecules captured by biotinylated probe aFGF2 – biochemical, small-molecule microarray, fluorescence 635/667, stem cell growth factor project, primary screen (AID 1067).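 Further: measures binding of biotinylated aFGF2 protein to printed compounds on slides; z-score merges feature fluorescence and signal-to-noise across triplicate slides.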 To be noted: higher = more signal.
The nature of assay [4]: small molecules captured by biotinylated probe aFGF10 – biochemical, small-molecule microarray, fluorescence 635/667, stem cell growth factor project, primary screen (AID 1071).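 Further: score merges 667 nm spot intensity and signal to noise from triplicate slides.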 To be noted: higher = more signal.
Assay [5] has as its target Neurogenic locus notch homolog protein 2 (Homo sapiens) (UniProt Q04721). Nature of the assay: small molecules binding Notch2 protein – biochemical, small-molecule microarray, 635 nm fluorescence, stem cell growth factors, primary screen (AID 1073). Particulars: higher = more signal.
Assay [6] addresses Pro-neuregulin-1, membrane-bound isoform (Homo sapiens) (UniProt Q02297). Kind of assay: small molecules binding neuregulin-1 protein – biochemical, small-molecule microarray, fluorescence 635/667, psychiatric disease protein project, primary screen (AID 1075).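 Further: score combines 667 nm spot fluorescence with signal to noise.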 To be noted: NRG1 binding, 635 nm fluorescence, higher = more signal.
Assay [7] relates to Neuregulin-1 EGF-like domain. Nature of the assay: small molecules binding NRG1 EGF domain – biochemical, small-molecule microarray, 635 nm fluorescence, primary screen (AID 1081).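 Further: binding of the protein to compounds printed on small-molecule microarray slides.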 To be noted: higher = more signal.
The nature of assay [8]: FRG1 expression reporter modulators in myotubes – cell-based, C2C12 myotubes, firefly/Renilla luciferase, luminescence, FRG1 inhibition for FSHD, primary screen (AID 1084). Particulars: FRG1 promoter luciferase, higher = more signal, called active from +8 up or from −8 down.
The nature of assay [9]: small molecules captured by biotinylated probe aFST – biochemical, small-molecule microarray, fluorescence 635/667, stem cell growth factor project, primary screen (AID 1086).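 Further: score merges 667 nm fluorescence with signal-to-noise of each printed compound spot.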 To be noted: higher = more signal.
A short description of assay [10]: binders of probe aHhip on microarray, primary screen, stem cell growth factor project, biochemical, small-molecule microarray, fluorescence 635/667 (AID 1087).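 Further: score merges spot fluorescence at 667nm with spot signal to noise ratio.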 Particulars: higher = more signal.

SMILES strings stand for the structures. Activity calls are given as the source filed them.

Sequence of Pro-neuregulin-1, membrane-bound isoform (Homo sapiens) (Q02297 whole entry, looked up, the tested form may be a part, canonical isoform): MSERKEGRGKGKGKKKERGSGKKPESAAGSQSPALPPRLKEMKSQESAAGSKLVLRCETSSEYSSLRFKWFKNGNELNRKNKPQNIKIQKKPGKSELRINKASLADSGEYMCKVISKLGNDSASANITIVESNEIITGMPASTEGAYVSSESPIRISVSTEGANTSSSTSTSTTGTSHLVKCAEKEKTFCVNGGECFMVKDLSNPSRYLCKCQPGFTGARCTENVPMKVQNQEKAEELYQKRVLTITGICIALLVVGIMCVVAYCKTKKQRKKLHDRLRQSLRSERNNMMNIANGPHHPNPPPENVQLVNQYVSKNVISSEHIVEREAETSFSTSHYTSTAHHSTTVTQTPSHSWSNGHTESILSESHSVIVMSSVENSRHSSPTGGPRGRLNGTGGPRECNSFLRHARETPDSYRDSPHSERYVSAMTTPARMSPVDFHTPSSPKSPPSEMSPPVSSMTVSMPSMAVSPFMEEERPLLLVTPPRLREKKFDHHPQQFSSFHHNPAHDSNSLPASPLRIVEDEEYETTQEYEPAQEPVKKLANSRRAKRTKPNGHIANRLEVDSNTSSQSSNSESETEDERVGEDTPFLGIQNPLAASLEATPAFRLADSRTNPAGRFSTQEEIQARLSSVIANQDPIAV
Sequence of Neurogenic locus notch homolog protein 2 (Homo sapiens) (Q04721 whole entry, looked up, canonical isoform): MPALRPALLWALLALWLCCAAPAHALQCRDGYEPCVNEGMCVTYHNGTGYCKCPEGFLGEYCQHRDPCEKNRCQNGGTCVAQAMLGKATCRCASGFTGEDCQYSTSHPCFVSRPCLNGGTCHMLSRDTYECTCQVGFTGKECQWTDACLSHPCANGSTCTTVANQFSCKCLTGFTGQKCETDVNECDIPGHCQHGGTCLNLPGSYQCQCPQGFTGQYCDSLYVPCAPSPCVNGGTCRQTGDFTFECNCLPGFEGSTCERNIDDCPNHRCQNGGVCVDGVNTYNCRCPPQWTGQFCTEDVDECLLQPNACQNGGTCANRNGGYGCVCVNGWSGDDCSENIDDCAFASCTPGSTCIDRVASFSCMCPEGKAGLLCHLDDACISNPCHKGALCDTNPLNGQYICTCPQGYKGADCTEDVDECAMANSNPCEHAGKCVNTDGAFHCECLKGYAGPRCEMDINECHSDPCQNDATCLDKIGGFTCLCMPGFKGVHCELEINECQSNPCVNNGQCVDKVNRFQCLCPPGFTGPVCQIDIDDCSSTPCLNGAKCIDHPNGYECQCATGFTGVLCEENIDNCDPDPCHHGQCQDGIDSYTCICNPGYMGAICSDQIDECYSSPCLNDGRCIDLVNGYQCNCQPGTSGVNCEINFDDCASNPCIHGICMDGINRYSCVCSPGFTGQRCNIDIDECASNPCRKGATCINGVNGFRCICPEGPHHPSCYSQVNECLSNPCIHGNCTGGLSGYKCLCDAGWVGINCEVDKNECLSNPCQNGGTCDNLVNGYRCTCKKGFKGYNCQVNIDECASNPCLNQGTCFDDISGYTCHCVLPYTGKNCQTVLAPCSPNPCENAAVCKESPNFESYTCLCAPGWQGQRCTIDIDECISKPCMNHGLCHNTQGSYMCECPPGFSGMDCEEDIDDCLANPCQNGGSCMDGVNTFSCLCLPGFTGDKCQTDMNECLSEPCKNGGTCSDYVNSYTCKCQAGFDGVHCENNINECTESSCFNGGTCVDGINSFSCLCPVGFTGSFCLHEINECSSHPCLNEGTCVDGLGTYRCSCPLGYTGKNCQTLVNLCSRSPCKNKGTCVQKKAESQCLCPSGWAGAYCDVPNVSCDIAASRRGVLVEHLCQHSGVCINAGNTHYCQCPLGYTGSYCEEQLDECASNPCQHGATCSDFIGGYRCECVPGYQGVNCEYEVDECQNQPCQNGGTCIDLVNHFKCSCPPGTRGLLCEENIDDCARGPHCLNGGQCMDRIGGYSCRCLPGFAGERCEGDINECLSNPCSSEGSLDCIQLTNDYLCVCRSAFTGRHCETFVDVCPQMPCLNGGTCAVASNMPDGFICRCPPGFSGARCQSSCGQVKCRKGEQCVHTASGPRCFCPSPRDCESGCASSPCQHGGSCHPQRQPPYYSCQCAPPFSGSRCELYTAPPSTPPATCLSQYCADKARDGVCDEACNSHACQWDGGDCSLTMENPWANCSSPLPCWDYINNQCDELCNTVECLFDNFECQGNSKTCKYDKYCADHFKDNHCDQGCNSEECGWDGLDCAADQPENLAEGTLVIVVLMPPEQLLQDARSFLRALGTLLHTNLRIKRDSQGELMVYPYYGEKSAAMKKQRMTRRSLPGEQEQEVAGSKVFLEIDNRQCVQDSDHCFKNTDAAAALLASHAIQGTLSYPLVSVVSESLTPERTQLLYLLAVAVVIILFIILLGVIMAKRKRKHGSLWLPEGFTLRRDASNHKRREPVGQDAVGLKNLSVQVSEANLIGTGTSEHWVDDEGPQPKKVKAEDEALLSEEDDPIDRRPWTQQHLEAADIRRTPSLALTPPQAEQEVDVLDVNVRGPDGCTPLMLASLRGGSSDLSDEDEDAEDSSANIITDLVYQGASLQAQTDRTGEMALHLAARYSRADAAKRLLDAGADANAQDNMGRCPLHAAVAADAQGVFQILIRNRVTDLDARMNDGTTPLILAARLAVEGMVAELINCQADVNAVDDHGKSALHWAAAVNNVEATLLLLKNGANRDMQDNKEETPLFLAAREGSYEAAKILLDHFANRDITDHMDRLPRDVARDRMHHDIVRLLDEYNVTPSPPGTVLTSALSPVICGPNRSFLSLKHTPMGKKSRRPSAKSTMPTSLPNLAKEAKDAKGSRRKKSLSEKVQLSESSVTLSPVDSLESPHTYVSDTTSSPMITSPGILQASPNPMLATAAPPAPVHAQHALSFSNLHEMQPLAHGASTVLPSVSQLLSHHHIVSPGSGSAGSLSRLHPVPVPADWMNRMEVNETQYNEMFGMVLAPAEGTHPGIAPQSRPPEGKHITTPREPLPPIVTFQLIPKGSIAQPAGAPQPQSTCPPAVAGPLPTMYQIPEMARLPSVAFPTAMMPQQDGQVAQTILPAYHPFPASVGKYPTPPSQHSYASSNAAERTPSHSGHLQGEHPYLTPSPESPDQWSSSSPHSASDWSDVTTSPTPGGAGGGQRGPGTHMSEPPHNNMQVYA

As for `COc1ccc(-c2ccccc2[C@@H]2N[C@H](C(=O)O)CC[C@H]2C)cc1`, the composite z-score in assay [1] was -0.285; in assay [2] it was -0.0323; in assay [3], -0.132; in [4] it was 0.277; in assay [5] it was 0.244; in [6], -0.233. Further, the composite z-score in assay [7] is 0.424; in assay [9] it was 0.0952; in assay [10], -0.134. The z-score in assay [8] is -0.438 (inactive).

Regarding `C=CC(=O)O[C@@H](Cc1ccccc1)[C@H]1C2C=CCCC=C2CN1Cc1cccc(Cl)c1` (stereo not given in full), the composite z-score in [1] is 0.32; in assay [2], -0.32; in assay [3] it was -0.123; in assay [4], -0.682; in assay [5] it was -0.657; in assay [6], -0.518. Moreover, the values for the composite z-score in assay [7], in assay [9] and in [10] were -1.2, -0.254 and 0.176, respectively. For the same compound, in [8], the z-score was -1.44 (inactive).

Consider `C=CCC(OC(C)=O)[C@@H]1[C@@H](N(Cc2ccc(-c3ccccc3)cc2)C(=O)c2ccc(-c3ccccc3)cc2)c2cc(OCCCO)ccc2N1C(=O)Cc1ccc(OC)cc1` (stereo not given in full), for which the composite z-score is -0.28 in [1]; 0.354 in assay [2]; -0.0676 in [3]; 0.27 in assay [4]; -0.142 in [5]; 0.0866 in assay [6]. The figures for the composite z-score in assay [7], in [9] and in assay [10] were -0.261, 0.391 and -0.189, respectively. Moreover, the z-score in assay [8] is 0.826 (inactive).

As for `C=CCC(OC(C)=O)[C@@H]1[C@@H](N(Cc2cc3ccccc3o2)C(=O)c2ccc(C)cc2)c2cc(OCCCO)ccc2N1C(=O)c1ccc2ccccc2n1` (stereo not given in full), the composite z-score was 0.216 in assay [1]; 0.189 in [2]; -0.187 in assay [3]; 0.394 in assay [4]; 0.191 in [5]; -0.019 in [6]. In addition, the composite z-score in [7] was -0.323; in assay [9], 0.113; in assay [10] it was 0.107. In addition, the z-score in assay [8] was -0.508 (inactive).

Take `C[C@@H]1CC[C@H]2C(=O)N3[C@@H](CC[C@@H](C)[C@@H]3c3cccc(N4CCOCC4)c3)C(=O)N2[C@H]1c1cccc(N2CCOCC2)c1`: the composite z-score in assay [1] is 0.0943; in assay [2], 0.378; in assay [3] it was -0.166; in [4] it was 0.616; in assay [5] it was 0.92; in assay [6], 0.414. For the same compound, the composite z-score in assay [7] is 1.1; in assay [9], 0.619; in assay [10] it was 1.3. The z-score in assay [8] is -0.531 (inactive).

For `CC[C@@H]1C=C(C(=O)O)[C@H](c2ccccc2)N1S(=O)(=O)c1ccc([N+](=O)[O-])cc1`, the composite z-score was 0.0455 in assay [1]; -0.0271 in assay [2]; -0.0669 in assay [3]; 0.223 in assay [4]; 0.989 in [5]; 1.86 in assay [6]. Moreover, the results for the composite z-score in assay [7], in assay [9] and in assay [10] were 1.08, 0.13 and -0.0831, respectively. In addition, in assay [8], the z-score is -2.22 (inactive).

In the case of `CCOC(=O)C1=CC[C@@H](c2ccccc2)N(S(=O)(=O)c2ccc(C)cc2)[C@H]1C`, the composite z-score is -0.386 in assay [1]; 1.09 in assay [2]; 0.0257 in [3]; 1.11 in assay [4]; 1.59 in assay [5]; 1.45 in assay [6]. Further, the composite z-score was 1.12 in [7], 0.691 in [9] and -0.0994 in assay [10]. Further, in [8], the z-score was -2.8 (inactive).

On to `CN1CCC(CCCO)=CC1C1CC1` (stereo not given), for which the composite z-score in [1] was -0.389; in [2], 1.39; in assay [3], -0.199; in assay [4] it was -0.856; in assay [5], -1.13; in assay [6], -0.345. For the same compound, the composite z-score is 0.743 in [7], -0.287 in assay [9] and -0.251 in [10]. Moreover, the z-score in [8] is -0.901 (inactive).

Regarding `C=CC[C@]1(C(=O)OC)N=C(c2ccc(OCCCO)cc2)O[C@H]1c1ccccc1CN=[N+]=[N-]`, the composite z-score is 2.1 in assay [1]; 0.164 in [2]; -0.0004 in assay [3]; -0.564 in [4]; -0.543 in assay [5]; 0.391 in assay [6]. Further, the composite z-score is 0.863 in [7], 0.629 in [9] and -0.0994 in assay [10]. In assay [8], the z-score was -1.55 (inactive).

As to `CO[C@H]1COC(=O)CC=C[C@H](C)[C@@H](OC)COC(=O)[C@H](Cc2ccccc2)NC(=O)CC=C[C@@H]1C`, the composite z-score is -0.304 in assay [1]; 1.36 in assay [2]; -0.167 in assay [3]; -1.09 in [4]; -1.79 in assay [5]; -0.806 in [6]. For the same compound, the composite z-score in [7] was -1.09; in [9], -0.463; in assay [10], 0.0524. The z-score in assay [8] was -1.01 (inactive).

In the case of `O=C1C2C=CC(C(O)c3ccccc3)N(n3cnnc3)C2C(=O)N1Cc1ccccc1` (stereo not given), the composite z-score in [1] was 0.43; in [2], -0.399; in assay [3], -0.0598; in assay [4] it was 0.118; in assay [5], 0.729; in [6], 1.33. The composite z-score in [7] is 0.544; in assay [9], 0.364; in assay [10], -0.16. Further, the z-score in assay [8] was -1.43 (inactive).

With `O=C1c2ccccc2[C@](Cc2ccccc2I)(C(=O)NCc2ccccc2)[C@H](c2ccc(CO)cc2)N1Cc1ccccc1C(F)(F)F`, the composite z-score in assay [1] was 0.988; in [2], 0.077; in [3] it was -0.131; in assay [4], -0.787; in [5], -1.28; in [6], 0.385. For the same compound, the composite z-score in assay [7] is -0.56; in assay [9], -0.318; in assay [10], -0.134. For the same compound, the z-score in assay [8] is -1.98 (inactive).

Consider `CCCNC(=O)[C@@]1(Sc2ccc(C)cc2)CC(=O)N(Cc2ccccc2Cl)[C@@H]1c1ccc(CO)cc1`, for which the composite z-score is 0.295 in assay [1]; -0.106 in assay [2]; -0.0711 in assay [3]; 0.122 in [4]; 0.653 in assay [5]; -0.0272 in [6]. The composite z-score in [7] is 1.3; in assay [9], 0.427; in [10] it was -0.0672. The z-score in [8] was -3.75 (inactive).

With `COCCOC(=O)N1C(=O)[C@@]2(c3cc(C#CCC(C(=O)OC)C(=O)OC)ccc31)[C@H](C(=O)N1CCN(c3ncccn3)CC1)[C@H]1C(=O)O[C@H](c3ccccc3)[C@H](c3ccccc3)N1[C@@H]2c1ccc(O)cc1`, the composite z-score in assay [1] is -0.0797; in [2], 1.47; in assay [3], 0.0051; in assay [4] it was 0.579; in assay [5], 1.08; in [6], 1.07. In addition, the composite z-score was 1.2 in [7], -0.304 in assay [9] and 0.0623 in assay [10]. The z-score in assay [8] is -0.24 (inactive).

As for `COc1ccc(-c2cc3c(c(-c4ccccc4)n2)[Si](C(C)C)(C(C)C)O[C@H]3c2ccccc2)cn1`, the composite z-score in assay [1] was -0.248; in [2] it was 0.0094; in [3], -0.106; in [4], 0.144; in assay [5] it was 0.241; in [6], 0.0264. In addition, the composite z-score in assay [7] was 0.335; in [9], -0.116; in assay [10] it was 0.316. Moreover, the z-score in assay [8] was -0.68 (inactive).
